Target: Solute carrier family 2, facilitated glucose transporter member 1 (Homo sapiens) (UniProt P11166)
Assay: ST_JUDE_LEISH: Cytotoxicity at 2uM final concentration against transgenic Leishmania Mexicana promastigotes LmGLUT1 that are glucose transport deficient and complemented with the human glucose transporter GLUT1. Activity is measured by DNA content using SYBR green in vitro
Assay type: functional

Sequence of Solute carrier family 2, facilitated glucose transporter member 1 (Homo sapiens) (P11166 whole entry): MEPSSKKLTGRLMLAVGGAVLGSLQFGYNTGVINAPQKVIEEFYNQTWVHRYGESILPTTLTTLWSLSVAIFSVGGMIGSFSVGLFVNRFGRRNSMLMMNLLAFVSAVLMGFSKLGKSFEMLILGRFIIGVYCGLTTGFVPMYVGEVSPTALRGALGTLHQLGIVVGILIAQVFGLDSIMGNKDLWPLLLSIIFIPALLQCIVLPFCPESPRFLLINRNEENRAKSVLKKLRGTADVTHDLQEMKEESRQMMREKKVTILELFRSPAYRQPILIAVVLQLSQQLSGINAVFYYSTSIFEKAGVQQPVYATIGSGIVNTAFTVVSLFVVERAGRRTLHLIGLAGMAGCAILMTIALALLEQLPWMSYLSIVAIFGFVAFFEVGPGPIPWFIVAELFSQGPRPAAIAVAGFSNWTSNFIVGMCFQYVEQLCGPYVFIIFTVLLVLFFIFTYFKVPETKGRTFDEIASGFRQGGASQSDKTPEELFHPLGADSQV

Compound | inhibition [%]
COc1ccc(C2C(C(=O)Nc3cc(Cl)c(OC)cc3OC)c3ccccc3C(=O)N2C)cc1 (stereo not given) | 0.28
CCOC(=O)c1ccc(NC(=O)N(Cc2ccc(-c3ccc(CN4CCNCC4)cc3)cc2)Cc2cccnc2)cc1 | 2.01
Cc1cccc2nc(-c3ccc(-c4cccc(NC(=O)c5cnn6cccnc56)c4)cc3)[nH]c12 | 15.4
N=C(NCCc1ccc(Cl)c(Cl)c1)c1ccc2ccccc2c1 | 3.61
O=C(Nc1cccc(CN2CCCN(Cc3ccsc3)CC2)c1)c1cc2ccccc2s1 | 1.11
O=C(Oc1ccc(C2CNCCc3c2cc(OC(=O)c2ccc(O)cc2)c(OC(=O)c2ccc(O)cc2)c3Cl)cc1)c1ccc(O)cc1 (stereo not given) | 4.39
O=C(NCC1CCCCC1)c1cc(=O)c2ccccc2o1 | 8.02
O=S(=O)(Nc1cc2c(cc1O)CCNCC2)c1ccc(-c2ccc(Cl)cc2)cc1 | 3.27
CCc1cn(C)c2c(N3CCCC3=O)cc(C(=O)N[C@@H](Cc3ccccc3)[C@H](O)CNCc3cccc(OC)c3)cc12 | 2.48
CC(C)(CNC(=O)C1CCN(Cc2ccoc2)CC1)c1nc(-c2ccc(Cl)c(O)c2)c(-c2ccncc2)[nH]1 | -1.41
COc1cc(CN/C(=N/c2ccc(-c3ccccc3)cc2)Nc2ccc(C#N)cc2O)cc(OC)c1 | 1.7
O=C(Nc1ccc(OC2CCN(Cc3ccccc3)CC2)c(Cl)c1)c1cccs1 | 2.31
Cc1cc(CN2CCCC(OC(c3ccc(F)cc3)c3ccc(F)cc3)C2)ccc1O (stereo not given) | 9.25
CCOC(=O)C1=C(C)NC(C)=C(C(=O)OCC)C1(C(=O)OCc1ccccc1)c1cccc(C(F)(F)F)c1 | 2.88
CC(C)CNc1nc(N)nc2ccc3c(ccn3CC(C)C)c12 | 1.7
CC(C)OC(=O)c1ccc(NC(=O)N[C@@H](Cc2ccc(O)cc2)C(=O)NC2CC3CCC(C2)N3Cc2ccccc2)cc1 (stereo not given in full) | 5.85
CCNCc1cccc(-c2ccc3ccnc(N)c3c2)c1 | 4.49
CCC(C)CN1CCN(c2cc(NC(=O)c3cccs3)ccn2)C(C)C1 (stereo not given) | -1.02
COc1ccc(C2CC(c3cccs3)=NN2C(=O)c2ccccc2)cc1OC (stereo not given) | 6.92
Cc1cccc2nc(-c3ccc(-c4ccc(CN5CCCC(N)C5)cc4)cc3)[nH]c12 (stereo not given) | 8.17

Compound | inhibition [%]
CN(CCc1ccccn1)Cc1ccc(-c2ccc(-c3nc4ccccc4[nH]3)s2)cc1 | -0.34
COc1ccc(-c2cc(C(F)(F)F)n3ncc(C(=O)Nc4cc(C)ccc4O)c3n2)cc1OC | 4.34
CCCc1ccc(NC(=O)c2cccc(CN3CCCN(Cc4cccc(C#N)c4)CC3)c2)cc1 | 3.6
Cc1cc(N[C@@H](CC(C)C)C(=O)NCCc2ccccc2)nc(Nc2ccccc2)n1 | 4.26
COc1ccc2ncc(F)c(CCN3CC[C@H](NCc4cc(C#N)c5c(c4)OCCO5)[C@H](O)C3)c2c1 | 42.4
Cc1cccc2nc(-c3ccc(-c4cccc(NC(=O)C(C)CN5CCN(C)CC5)c4)s3)[nH]c12 (stereo not given) | 11.7
COc1cc2c(cc1OCCN1CCC(N)CC1)N(C(=O)/C=C/c1ccccc1Cl)CC2 | 11.3
c1ccc(CNc2nc(NCCc3c[nH]cn3)nc(NCc3cccc4ccccc34)n2)cc1 | -1.52
CCOC(=O)C(=O)N1c2ccc(OCC)cc2-c2c(ssc2=S)C1(C)C | -0.01
O=S1(=O)C=C(c2ccccc2)CC1 | 1.23
CN1CCN(c2ccc(Nc3ncc(C#N)c(Nc4ccccc4C(N)=O)n3)cc2)CC1 | 75.6
N=C(N)Nc1ccc(NC(=O)Nc2ccc(NC(=N)N)cc2)cc1 | 0.9
Cn1c(N)c(C(=O)CSc2nnc(-c3cccs3)n2Cc2ccccc2)c(=O)n(C)c1=O | 10.1
Cc1ccccc1C1CCN(C2CCC(NC(=O)C3=Cc4cc(Cl)ccc4OC3)CC2)CC1 (stereo not given) | -3.31
Cn1c(NC(=O)CCCCCNC(=O)c2ccc(O)c(-c3ccc(Cl)c(Cl)c3)c2)nc2ccccc21 | 1.81
O=C(Nc1ccc(F)cc1)NC1CCN(CCCCCNC(=O)C2CC2c2ccc(Cl)c(Cl)c2)CC1 (stereo not given) | 1.84
O=C(NCc1ccccc1)C1Cc2c([nH]c3ccc(Br)cc23)C2(CCN(Cc3ccccc3)CC2)N1 (stereo not given) | 2.61
Cc1ccc(CNC(=O)[C@H](Cc2ccccc2)Nc2cc(C)nc(NCc3ccccc3C)n2)cc1 | 5.69
COc1ccccc1CN1CCC(NC(=O)c2ccc(-c3ccc(N(C)C)cc3)s2)CC1 | 9.96
Cc1ccc(O)cc1Nc1ccnc2ccc(-c3cccc(CN(C)C)c3)cc12 | 0.24

Source: ChEMBL document CHEMBL3433997, “St. Jude Leishmania screening dataset” (2016)
